From PubChem BioAssay
ClpP mod = qHTS Assay for Activators of ClpP; ATP-dependent Clp protease proteolytic subunit (Bacillus subtilis (strain 168)), P80244; purified B. subtilis ClpP, FRET peptide cleavage, 20 min; Potency, µM (titrated, usually from 57.5 µM), inactives show top-dose activity change, negative = active; 340,000 tested, 1.9% active; AID 651965, 2013; active = well fitted falling curve with a large enough effect; inconclusive = small, poorly fitted or top-dose-only effect; inactive = no such curve, though single readings can be large or run the other way; note: potency is the fitted concentration of half-maximal effect; the source files actives as falling curves though it sought activators and does not explain the sign; nearly all actives have a fitted effect of over 65% in size
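Purified B. subtilis ClpP, 10 microg/mL final in Tris/HCl pH8 with KCl, BSA, glycerol and Tween-20, cleaved an Abz/nitrotyrosine-quenched decapeptide. Fluorescence (ex 320, em 430) was read at 0 and 20 min at room temperature. Delta was normalized to 5.8 microM ADEP and DMSO/no-enzyme controls.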
Chronic BCR inh = blocks chronic active B-cell receptor signaling. ABC-DLBCL IkBa-CBG/CBR reporter, luminescence ratio, 4 h. 340,000 tested, 0.05% active. Potency, µM (titrated, usually from 46.1 µM), for the others: top-dose activity change, negative = inhibition, hits mostly inhibitors; active = well fitted inhibition curve with a large enough effect in the signal ratio, with a control signal flat, not every such curve was filed as active; inconclusive = small, poorly fitted or top-dose-only effect, or effect the other way, or a change in a side signal; the % refers to the signal ratio;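 note: potency is the fitted concentration of half-maximal effect; plate controls were basal doxycycline-induced cells for no effect and cells given 10 µM MG132 for full effect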
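TMD8 human ABC-DLBCL cells with doxycycline-inducible IκBα–green luciferase fusion and unfused red luciferase, in 0.5% FBS medium; compounds up to 46 uM, 4 h at 37C. Green/red luminescence ratio, filter-overlap corrected, fitted to concentration-response curves.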
LDHA inh = inhibitors of human lactate dehydrogenase A; P00338; purified LDHA, NADH/diaphorase-resazurin fluorescence; hits give low values; activity change, % (values are at about 110 or 230 µM); 480,000 tested, 0.15% active; in the data active = activity change below about -30%; inconclusive = mostly about -25% to -30%;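 note: plate controls were DMSO wells for no effect and wells without enzyme for full effect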
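Human LDH5 (2 nM) was incubated with 0.06 mM NADH and 0.2 mM pyruvate for 5 min at room temperature in Tris pH 7.4. Remaining NADH was coupled through diaphorase/resazurin, and resorufin fluorescence was read at 0 and 20 min.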
KCNH2 WT inh = inhibitors of human wildtype KCNH2 potassium channel; Q12809; U2OS, BacMam KCNH2, thallium flux FluxOr; hits give low values; activity change, % at 1.84 µM; 340,000 tested, 0.37% active; AID 720551;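 active = maximum activity change below -70%; inconclusive = maximum activity change between -70% and -50%; inactive = maximum activity change above -50%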; note: % is set by controls: 0 for no effect and ±100 for the full control effect
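U2OS cells were transduced with wild-type KCNH2 virus (2.03 x 10^8 / mL) for 4 h at room temperature, then cultured overnight at 37 C. Thallium flux was read with FluxOr dye. Rate constants were normalized to DMSO controls.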
12-LOX inh = inhibitors of human 12S-lipoxygenase ALOX12; P18054; purified 12hLO, xylenol orange hydroperoxide absorbance; Potency, µM (highest dose often 108 µM), without a hit: top-dose activity change, negative = inhibition, usual class: inhibitors; 580,000 tested, 1.1% active; active = well fitted inhibition curve with a large enough effect; inconclusive = small, poorly fitted or top-dose-only effect, or another doubt; inactive = no such curve, though single readings can be large or run the other way; note: potency is the fitted concentration of half-maximal effect; % is set by controls: 0 for no effect and ±100 for the full control effect
Target sequence (P18054 whole entry, looked up): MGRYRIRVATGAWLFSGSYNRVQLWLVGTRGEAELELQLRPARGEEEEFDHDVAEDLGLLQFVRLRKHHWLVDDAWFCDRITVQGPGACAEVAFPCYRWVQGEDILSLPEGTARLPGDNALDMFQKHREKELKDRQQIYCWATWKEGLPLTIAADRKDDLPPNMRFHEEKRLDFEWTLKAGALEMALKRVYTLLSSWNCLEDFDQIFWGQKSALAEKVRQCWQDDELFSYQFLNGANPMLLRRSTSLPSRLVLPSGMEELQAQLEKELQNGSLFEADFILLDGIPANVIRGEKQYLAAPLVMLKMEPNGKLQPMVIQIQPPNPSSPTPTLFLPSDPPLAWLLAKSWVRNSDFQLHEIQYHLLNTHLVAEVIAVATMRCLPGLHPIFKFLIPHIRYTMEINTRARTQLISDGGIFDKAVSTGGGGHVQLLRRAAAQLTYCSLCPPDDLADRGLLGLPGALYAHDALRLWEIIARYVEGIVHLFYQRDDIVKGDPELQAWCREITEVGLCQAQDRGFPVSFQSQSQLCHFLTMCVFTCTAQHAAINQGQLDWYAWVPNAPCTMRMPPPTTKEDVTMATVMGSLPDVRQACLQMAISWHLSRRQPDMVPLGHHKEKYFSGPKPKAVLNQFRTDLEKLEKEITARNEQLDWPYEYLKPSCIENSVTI
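Purified human 12hLO (150 nM final) in 25 mM Hepes, 0.01% Triton X-100, pH 7.0 was preincubated 15 min at room temperature with compound. Then 40 uM arachidonic acid was added, 30 min. Hydroperoxide was read by Fe-XO absorbance ratio 573/405 nm.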
KCNH2 3.1 inh = inhibitors of human KCNH2 3.1 potassium channel isoform; U2OS KCNH2 3.1, thallium flux FluxOr; hits give low values; activity change, % (tested at about 1.8 µM); 340,000 tested, 0.95% active;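 active = maximum activity change below -70%; inconclusive = maximum activity change from -70% to -50%; inactive = maximum activity change above -50%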;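 note: thallium influx rate constant from kinetic fluorescence after stimulation buffer; % is set by controls: 0 for no effect and ±100 for the full control effect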
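Steps: virus added to U2OS suspension (4 h, RT, dark); medium with 10% FBS added, cells plated, 37 C overnight; FluxOr/Red40 loading buffer 45 min RT; stimulation buffer, 2 min kinetic read; rate constant normalized.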
* = called active by the depositor; ? = inconclusive; . = not tested or not shown; ! = not confirmed by another sample; [ ] = dose if it differs, or a comment. In the library only some 3% were active in any assay of this set; here they are far more common.

SMILES	ClpP mod	Chronic BCR inh	LDHA inh	KCNH2 WT inh	12-LOX inh	KCNH2 3.1 inh
N#CCCn1cc(-c2csc(NC3CC3)n2)c2ccccc21	.	.	11	.	14µM*	.
N#CCCn1cc(C(=O)CN2C(=O)NC(Cc3c[nH]c4ccccc34)C2=O)c2ccccc21 (centres undefined)	.	.	2	.	-23%	.
CCCNC(=O)c1ccc(N2CCC3(CC2)CC(c2cccc(Br)c2)=NO3)c(NC(=O)c2c(Cl)cccc2Cl)c1	-1%	5%	-1	-20	-4%	-18
Cc1ccc(-c2ccc(OC(=O)c3ccccc3)c(C)c2)cc1	.	.	0	.	-4%	.
C/C(=N\NC(=S)NCCc1ccccc1)c1cccs1	-3%	?	-1	5	45µM*	10
O=C(/C=C/c1ccc([N+](=O)[O-])cc1)/C=C/c1ccco1	.	?	.	.	18µM*	.
CCc1ccccc1N(C(C)=O)c1nc(COc2ccccc2C(N)=O)cs1	.	.	-30*	.	15%	.
CC(CSc1n[nH]c(=S)s1)c1ccccc1 (centres undefined)	.	.	-6	1	?	6
CCNC(=O)O[C@@H]1CO[C@H]2[C@@H]1OC[C@@H]2NC(=S)Nc1ccc(N(C)C)cc1	.	.	.	.	112µM*	.
O=C(c1cc2cc(Cl)ccc2oc1=O)N1CCN(c2ccccc2)CC1	.	.	0	.	8%	.
O=C(C1CCCC1)N1CC2(CCCN2Cc2cccnc2)Cc2ccccc21 (centres undefined)	.	.	.	.	3%[6.33 µM]	.
Nc1c(C(=O)Nc2cccc(C(=O)O)c2)sc2nc3c(cc12)CCCC3	-15%	?	1	-3	?	19
O=C(C1=C(O)C(=O)N(CCc2ccccc2)C1c1cccnc1)c1ccco1 (centres undefined)	1%	4%	0	-3	?	1
Cc1ccnc(NC(c2ccccc2)c2ccc3cccnc3c2O)c1 (centres undefined)	.	.	1	2	?	-19
O=C(CSc1nc2c(c(=O)n1CCc1ccccc1)SCC2)Nc1ccc(Cl)cc1	.	.	10	.	37%	.
COc1ccc(Cn2c(C3CCN(C(=O)c4c(F)cccc4F)CC3)n[nH]c2=O)cc1	.	.	.	.	-8%	.
O=C(CSc1n[nH]c(-c2ccc(Br)cc2)n1)c1cc(F)ccc1F	.	.	2	.	32µM*	.
CCOC(=O)c1c(C)[nH]c(C)c1C(=O)COC(=O)c1nn(CC)c(=O)c2ccccc12	1%	.	-2	-102*	-2%	-5
O=C(NCc1ccc(F)cc1F)c1cc(COc2c(F)cccc2F)on1	18µM*	?	-4	-9	31%	10
Cc1ccc2oc(-c3cccc(NC(=O)c4cccc5c(Cl)cccc45)c3)nc2c1	-19%	.	0	.	-18%	.
c1ccc2sc(SN3CCOCC3)nc2c1	-4%	1%	-5	-3	13µM*!	0
CCCn1cc(CN2CCC(n3nccc3NC(=O)C(OC)c3ccccc3)CC2)c(C)n1 (centres undefined)	-3%	-4%	-16	0	-2%	2
FC(F)(F)c1ccc(=S)[nH]c1	.	.	8	.	5µM*	.
CCc1nnc(NS(=O)(=O)c2ccc(NC(=S)NC(=O)c3ccc(OC)cc3)cc2)s1	-6%	12%	3	12	8.9µM*	-11
COc1cccc(CNC(=O)c2cc(-c3ccc(Cl)s3)nc3ccccc23)c1	3.2µM*	.	-16	.	?	.
SMILES	ClpP mod	Chronic BCR inh	LDHA inh	KCNH2 WT inh	12-LOX inh	KCNH2 3.1 inh
CN1/C(=C/C(=S)NC(=O)C2(C)CC2(Cl)Cl)C(C)(C)c2ccccc21 (centres undefined)	.	?	-5	0	22µM*	6
COc1ccc(OC)c(S(=O)(=O)N2CCN(C(=O)NC3CCCC3)CC2)c1	.	.	12	.	20%	.
COc1cc2[nH]c3c(=O)n(CCN4CCCCC4)cnc3c2cc1OC	14µM*	-1%	1	0	?	1
CC(C)(C)c1cc(C(=O)Nc2cccc(C(=O)O)c2)cc(C(C)(C)C)c1	.	.	4	.	-1%	.
O=C(CCc1nc2ccccc2[nH]1)N1C[C@@H](CO)[C@H](c2ccncc2)C1	.	.	.	.	32%	.
COc1cccc(/C=C(\CC(=O)O)c2nc3ccccc3s2)c1	.	?	-13	4	-17%	5
Cc1noc(C2CC3(CCN(C(=O)CCC4CCCC4)CC3)CN2C)n1 (centres undefined)	.	.	.	.	21%	.
COc1ccc(CNCc2cn(-c3cccc(F)c3)nc2-c2ccc(C)o2)cc1	4%	?	3	7	45µM*	4
Cc1c(C(=O)NCc2ccccc2)sc2nc[nH]c(=O)c12	-52%	.	0	.	-21%	.
COC[C@@H]1CN(C(=O)c2cc(C)cc(C)c2)C[C@H]1C(N)=O	.	.	.	.	15%	.
CCCc1nc2oc(C(=O)OCC)c(N)c2c2c1COC(C)(C)C2	14µM*	4%	-3	-5	-18%	0
CCn1nc(C(=O)Nc2ccc3nc(C)sc3c2)c2ccccc2c1=O	20µM*	?	-9	10	-43%	20
C/C(CCc1ccccc1)=N\NC(=S)NCCc1ccccc1	.	-10%	-2	-5	40µM*	18
Cc1ccc(-c2cnc3c(Nc4cccc(OC(F)(F)C(F)F)c4)nccn23)cc1	5%	.	-39*	.	-2%	.
Cc1ccc(NC(=O)c2nc3ccccc3nc2N2CCOCC2)c(Cl)c1	.	.	-3	.	14%	.
Cc1cccc(C(=O)O)c1NC(=O)c1ccc(F)cc1	-3%	14%	-10	-194*	46%	0
Cc1ccccc1-c1nc(S(=O)(=O)c2ccc(Br)cc2)c(NCc2cccnc2)o1	-19%	?	-3	-26	26%	-21
CCCOc1cc(S(=O)(=O)N2CCCC2)c(C)cc1C	.	.	-4	.	-10%	.
CCOC(=O)C1(CCOc2ccccc2)CCN(Cc2cccn2-c2ncccn2)CC1	.	2%	3	-90*	5%	-101*
COc1ccc(OC)c(CNC(=O)c2ccc3c(c2)c(C)c(C)n3Cc2ccc(Cl)cc2)c1	32µM*	.	-5	.	-11%	.
CCOc1cc(C(=O)Nc2ccc(-c3cn4cccnc4n3)cc2)cc(OCC)c1OCC	16µM*	.	-5	.	-8%	.
O=C(O)CC(c1ccc(F)cc1)c1ccc(Cl)cc1 (centres undefined)	.	.	2	.	?	.
